# From ChEMBL document CHEMBL3988442, “University of Dundee, Small-Polar-MMV Screening Library” (2021)
# In all, about 38,000 compounds went through this assay and about 1,200 (3.2%) showed an effect of 50% or more. The median lay at about -58%. For the sample, strong results were picked, then their nearest neighbours and some compounds at random.
# System: Plasmodium falciparum
# Assay: Calibr Malaria Delayed Death Assay SOP
# Type: functional, organism-based
# Design: scale not given: in the data most compounds retested in dose-response had high values
# Conditions: concentration 4.99e-06 (unit not given; other assays of the set use mol/L)
row,Compound,Percent Effect
1,CN(Cc1ccccn1)C1CCC[C@@H]2CN(CC3CC3)C[C@H]12.O=C(O)C(F)(F)F.O=C(O)C(F)(F)F (some centres undefined),68.03%
2,CCCn1ncc(-c2ccnc(N[C@@H]3C[C@@H]4CC[C@H]3C4)n2)c1C,-33.21%
3,Cc1c(Br)cccc1C(=O)NCC1CCNCC1.Cl,-131.1%
4,CCCN1CCC(c2nc3ccc(-c4cccc(OC)c4)cn3n2)CC1.O=C(O)C(F)(F)F,-29.22%
5,CC(CNS(=O)(=O)c1cccc(Cl)c1)N1CCN(C)CC1 (centres undefined),77.12%
6,COc1ccc(C2CCCCCN2Cc2cn(C)nc2C)cc1 (centres undefined),-0.1987%
7,CN(C)CCN1CCN(Cc2nccs2)Cc2cccnc21.O=C(O)C(F)(F)F.O=C(O)C(F)(F)F.O=C(O)C(F)(F)F,5.575%
8,COc1cc(F)ccc1-c1cc(CO)ccn1,-93.03%
9,O=C(O)C(F)(F)F.O=C(O)C(F)(F)F.c1ccc(CN2C[C@H]3CCC[C@@]3(COCC3CC3)C2)nc1,-73.03%
10,CN(C)Cc1nc(-n2cnc(C(=O)NC3CCCC3)c2)n2ccccc12,8.682%
11,Cn1c(=O)oc2cc(S(=O)(=O)N3CCC(c4ccccc4)C3)c(Cl)cc21 (centres undefined),-8.531%
12,COc1cccc(CN2CCCCC2CN2CCOCC2)c1F (centres undefined),2.016%
13,COCCn1ccnc1CN1CCc2[nH]cnc2C1c1ccccn1 (centres undefined),-16.31%
14,CCc1cc(CNC(=O)N2Cc3ccccc3N(C)CC2C)on1 (centres undefined),-73.36%
15,CCCn1cc(NC(=O)c2ccncc2)ccc1=O,-98.41%
16,CC(C)(C)c1cnc(CN2CCC(CO)CC2)o1,-57.31%
17,O=C(O)C(F)(F)F.O=C(c1ccoc1)N1CCOC2(COCCN(CC3CC3)C2)C1 (centres undefined),-22.12%
18,Cc1ccc(CN2C[C@H](OCC3CCN(C)CC3)[C@H]3COC[C@H]32)o1,12.64%
19,CCn1c(C)cc(C(=O)Nc2ccccc2CN(C)C(C)=O)c1C,-65.04%
20,COc1cccc(OCC2CCCN(Cc3ccncc3)C2)c1 (centres undefined),-55.12%
21,O=C(NCCC(O)c1ccccc1)c1ccco1 (centres undefined),-97.01%
22,O=C(O)C(F)(F)F.c1ccc(NC[C@@H]2CCC[C@@H]3CN(Cc4cccnc4)C[C@@H]32)nc1,75.01%

row,Compound,Percent Effect
1,O=C(CCc1cc2n(n1)CCCN(CCc1ccccc1)C2)NC1CC1,-74.1%
2,COCCN(C)C[C@@H]1CN(C(=O)c2cccc(C#N)c2)C[C@@H]1CO,-70.73%
3,CN1CCC2(CC1)CCN(C(=O)c1onc3ccccc13)C2,-111.7%
4,Cc1cccc(OC2CCN(C(=O)c3ccc4ncsc4c3)CC2)n1,-115.6%
5,CCN(C)C(=O)Nc1cc(F)c(OC)cc1F,-13.37%
6,Cc1nn(CCCNC(=O)C2CCN(S(C)(=O)=O)CC2)cc1Cl,-83.52%
7,NC(=O)CN1CC2(CCC1=O)CCN(C(=O)c1ccccc1F)CC2,-172.5%
8,Cc1cccc(-n2cc(CNc3ncnc4c3CCNCC4)cn2)c1,12.81%
9,CS(=O)(=O)NC[C@]12COC[C@H]1CN(C(=O)CC1CCCC1)C2,-153.3%
10,CCCn1ncc(CN(Cc2cccnc2)Cc2ccsc2)c1C,-140.4%
11,Cc1cc(C(=O)N2CCn3cc(CN4CCCCC4)nc3C2)no1,-18.56%
12,Cc1ccc(C(C)NCc2cn(CCC(N)=O)c3ccccc23)cc1C (centres undefined),82.29%
13,COCCOc1ccccc1CNCC1COC2(CCCC2)O1 (centres undefined),73.59%
14,Cc1cnccc1CN1CC[C@H](Oc2cccc(F)c2)[C@@](C)(O)C1,79.24%
15,Cc1ccc(C)n1-c1c(C(=O)NCC(c2ccsc2)N(C)C)cnn1C (centres undefined),-29.69%
16,CCN(Cc1csc(C)n1)c1cccc(CO)c1,-39.75%
17,Cc1cc(CNC(=O)NCc2ccccc2N2CCOCC2)no1,-32.16%
18,CN(C)c1nc(NCc2ccccc2Cn2cccn2)ncc1F,-30.26%
19,CN1CCC(N(C)CCC(=O)N2CCC(CCc3ccccc3)CC2)C1 (centres undefined),17.74%
20,CCOCCN1CCN(CC(O)c2cc(Cl)ccc2Cl)CC1 (centres undefined),77.57%
21,O=C(O)C(F)(F)F.O=C(O)C(F)(F)F.O=C(O)C(F)(F)F.O=C(O)C(F)(F)F.c1ccc(CN2CCC3(CC2)CCN(Cc2cccnc2)C3)nc1,17.02%
22,Cc1cc(CN2C[C@@H]3COC[C@@H](C(=O)N4CCCCO4)[C@@H]3C2)no1.O=C(O)C(F)(F)F,-37.6%

row,Compound,Percent Effect
1,COc1ccc(CCC(=O)NCCN2CCC(c3cccs3)CC2)cc1,74.85%
2,CCOc1cccc(C(C)NCc2c(C)nn(C)c2N(C)C)c1 (centres undefined),-4.179%
3,CC(OCC(F)(F)F)C(=O)N1CCOCC1 (centres undefined),-69.84%
4,CCOCc1ncn2c1CN(C(=O)Nc1cccc(F)c1)CC2,-77.13%
5,CCN(CC1CCCN(CCc2cccc(OC)c2)C1)C(=O)CO (centres undefined),28.13%
6,CC(c1nc(C(C)(C)C)no1)S(=O)(=O)CC(=O)N(C)C (centres undefined),-171.7%
7,CC(C)Oc1ccccc1NC(=O)N1CCC(n2cncn2)CC1,-58.88%
8,CCn1cc(NC(=O)NCC(C)N(C)C)cn1 (centres undefined),-90.57%
9,Cc1csc2c(N3CCC(NCCCc4ccncc4)CC3)ncnc12,63.19%
10,Cn1nccc1C(=O)N1CCCC2(CCN(c3ccsc3)C2=O)C1 (centres undefined),-40.86%
11,COc1ccc2c(ccn2CCC(=O)/N=c2\[nH]nc(C3CCCO3)s2)c1 (centres undefined),-157%
12,Cl.Cn1cccc1C(=O)N1CCc2c(CNS(C)(=O)=O)cncc2C1,-73.02%
13,O=C(Cc1cccc2ccccc12)N1CCC(Nc2cccnn2)CC1,-77.23%
14,COCCCN1CCC(NC2CSCCc3ccccc32)CC1 (centres undefined),-4.969%
15,O=S(=O)(NCC1(c2cccs2)CCOCC1)c1ccc2c(c1)OCCO2,-63.38%
16,NC(=O)c1ccc(N2CCCCC2)c(NC(=O)c2ccc(Br)cc2)c1,70.21%
17,CN1[C@H](CN2CCCC2)C[C@@H]2CN(C(=O)Cc3cccs3)CC[C@@H]21.O=C(O)C(F)(F)F.O=C(O)C(F)(F)F,-31.64%
18,Cn1cc(C2CCCN2CCc2nc3ccccc3c(=O)[nH]2)cn1 (centres undefined),-41.09%
19,c1cncc(CN2CCCC3(COCCN(c4cncnc4)C3)C2)c1 (centres undefined),-38.46%
20,CN(C(=O)CSc1ccccn1)C1CCCN(CCc2ccccc2)C1 (centres undefined),-11.51%
